# Screens (PubChem)
# ELG1 DNA repair: qHTS screen for small molecules that inhibit ELG1-dependent DNA repair in human embryonic kidney (HEK293T) cells expressing luciferase-tagged ELG1 | HEK293T ELG1-luciferase reporter, luminescence, 16 h; DNA damage induced by 5-fluorouridine | AID 504467, 2011 | 2.3% of 330,000 active | Potency, µM (doses to about 46.1 µM), for inactives: at the highest dose activity change, negative = inhibition, actives largely listed as inhibitors; note: % is set by controls: 0 for no effect and ±100 for the full control effect; nearly all actives have a fitted effect of over 55% in size
#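 5-Fluorouridine DNA damage + compound/DMSO, 2,000 cells/well, 16 h, 37 °C/5% CO2. ONE-Glo, 30 min RT, luminescence. Readout = decrease in reporter signal.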
# SW480 rerep: A quantitative high throughput screen for small molecules that induce DNA re-replication in SW480 colon adenocarcinoma cells; SW480 DNA re-replication, Hoechst DNA content imaging, 48 h; Potency, µM (top dose mostly 46.1 µM), for the others: at the highest dose re-replication activation, most hits filed as activators; 1.8% of 340,000 active; AID 624297, 2012; note: % of control where 0% means no effect; nearly all actives have a fitted effect of over 55% in size
#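 Per well, 250 cells were exposed to pinned compound for 48 hr. Nuclear DNA was visualised with Hoechst (40 min, 37 C) and total object intensity recorded by fluorescence scanning.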
# MCF10A rereplic: A quantitative high throughput screen for small molecules that induce DNA re-replication in MCF 10a normal breast cells. MCF 10A DNA re-replication, Hoechst nuclear intensity, 48 h. Potency, µM (series often up to 46.1 µM), inactives show top-dose activity, positive = re-replication, actives largely listed as activators. 2.9% of 350,000 active. AID 624296, 2012; note: % of control where 0% means no effect; nearly all actives have a fitted effect of over 50% in size
# KB-V1 cytotox: qHTS assay for MDR1-selective chemotherapeutics: Primary screen using the drug-selected MDR subline cells KB-V1 | KB-V1 MDR cells viability, CellTiter-Glo, 72 h | 3.4% of 400,000 active | Potency, µM (highest dose often 46.1 µM), hits mostly cytotoxic; note: % is set by controls: 0 for no effect and ±100 for the full control effect; nearly all actives have a fitted effect of over 60% in size
#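 KB-V1, DMEM (no phenol red) + 10% FBS; cpd pin-transferred, titration series; 72 h, 37 degrees C; CellTiter-Glo, luminescence. Data normalized, curve-fit.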
# KB-3-1 cytotox: qHTS assay for MDR1-selective chemotherapeutics: Primary screen using the parental adenocarcinoma cell KB-3-1; KB-3-1 viability, CellTiter-Glo ATP luminescence, 72 h; Potency, µM (highest dose often 46.1 µM), actives largely listed as cytotoxic; 1.4% of 400,000 active; AID 1347075, 2019; note: % is set by controls: 0 for no effect and ±100 for the full control effect; nearly all actives have a fitted effect of over 60% in size
#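 Screening of KB-3-1 cells (DMEM, 10% FBS, phenol-red free) ran from lowest to highest compound concentration; after 72 h at 37 °C viability was read luminescently and curves fitted.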
# The depositor's hits bear a star; i = inactive; ? = inconclusive; . = no result shown; [ ] = another dose, or the depositor's remark. Only some compounds are listed: those with a hit (about 8.1% of all), similar ones and a draw of the others. Calls come from the whole dose curve; as a rule, active = well fitted curve in the direction sought with a large enough effect; inconclusive = small, poorly fitted or top-dose-only effect, or another doubt; inactive = no such curve, though single readings can be large; an effect the other way counts as inactive or inconclusive. Potency is the fitted concentration of half-maximal effect.
SMILES,ELG1 DNA repair,SW480 rerep,MCF10A rereplic,KB-V1 cytotox,KB-3-1 cytotox
Brc1ccc(-c2nnc3sc(CN4CCc5ccccc5C4)cn23)cc1,.,?,7%,i,i
COc1ccc(C)cc1NC(=O)CCNS(=O)(=O)c1ccc2c(c1)CCC(=O)N2,1%,8%,-3%,?,i
CCc1cc2c(=O)c(-c3nc4ccccc4[nH]3)coc2c(CN2CCCCC2C)c1O (stereo not given),21µM*,-4%,?,i,i
O=C(CSc1nnnn1-c1ccccc1)Nc1ccc(N2CCOCC2)c(Cl)c1,.,10%,1%,i,i
Cc1nc(NC(=O)c2ccco2)sc1C(=O)Nc1ccc(Br)cc1,0%,1%,23µM*,i,?
CCOc1ccc(N2C(=O)/C(=C/c3cc(OC)c(OC)c(OC)c3)N(CC(=O)OC)C2=S)cc1,?,14%,23µM*,?,i
CCOc1ccc(C(=O)OCc2cc(=O)n3nc(C4CCCCC4)sc3n2)cc1,.,.,.,i,i
COc1ccc(C2=NN(C(=O)COC(=O)c3ccc(S(C)(=O)=O)c([N+](=O)[O-])c3)C(c3ccco3)C2)cc1 (stereo not given),?,12µM*,?,?,?
COc1ccc(NS(=O)(=O)c2cc(C)ccc2NC(=O)c2cc(C)oc2C)cc1,?,0.73µM*,0.65µM*,0.26µM*,0.041µM*
COc1cc2c(cc1NC(=O)CSc1nnc(Cc3cccs3)n1C)oc1ccccc12,?,1%,2%,i,i
C#Cc1ccc([C@H]2C=C(C(=O)O)O[C@@H](OCCCCO)C2)cc1,.,-1%,6%,i,i
C/C(Cl)=C\Cn1c(Nc2ccccc2)nc2c1c(=O)n(C)c(=O)n2C,11µM*,3%[9.22 µM],12%,i,i
Cc1ccsc1/C=C/C1=Cc2c(sc(NC(=O)CSc3n[nH]c(N)n3)c2C#N)C(C)(C)C1,?,15µM*,?,i,i
Cn1nc(SCc2ccccc2)c(=O)[nH]c1=O,.,.,.,i,i
C=CC[C@H](CC(=O)N(CCO)Cc1ccccc1)C(=O)N[C@@H](COC(=O)[C@@H](CC=C)CC(=O)OC(C)(C)C)Cc1c[nH]c2ccccc12,18µM*,12%,?,?,?
C[C@@H]1CN([C@@H](C)CO)C(=O)CCCn2nncc2CO[C@@H]1CN(C)S(=O)(=O)c1cn(C)cn1,.,.,.,i,i
Cc1ccc2c(C)nc(Nc3nc(CSc4nc5ccccc5[nH]4)cc(=O)[nH]3)nc2c1,4.6µM*,15%,-1%,?,i
O=C(Nc1cccc2ccccc12)c1ccc([N+](=O)[O-])o1,?,?,5.8µM*,?,?
COC(=O)C1=CN(c2ccc(Oc3ccccc3)cc2)C(N)=C(C#N)C1c1cccc(F)c1 (stereo not given),.,.,.,i,i
CCN1CCN(c2ncnc3c2nnn3Cc2ccccc2)CC1,0%,1%,?,i,i
CCOc1ccc(-c2ccc(NS(=O)(=O)c3ccc(C)cc3)cc2)nn1,.,.,.,i,i
Cc1ccc(NC(=O)CN2CCC(Cc3ccccc3)CC2)cc1S(=O)(=O)N(C)C,?,12µM*,?,?,i
CCN1CCN(c2ccc(NC(=O)COc3ccc(Cl)cc3C)cc2)CC1,?,15µM*,?,?,?
CCN1CCN(S(=O)(=O)c2ccc(Cl)c(C(=O)NCc3nc4ccccc4[nH]3)c2)CC1,1%,10µM*,?,i,?
CN(C)c1ccc(C(CNS(=O)(=O)c2ccc(Br)cc2)N2CCCC2)cc1 (stereo not given),.,.,.,i,i
Cc1cccc(Nc2nc(-c3ccccc3)c(C(=O)Nc3cccnc3)s2)c1,13µM*,16µM*,23µM*,?,?
Cc1ccc([C@H]2C[C@H](O)[C@@H](n3cc(C4CC4)nn3)CN2CC2CCCCC2)cc1,.,.,.,i,i
